About 79,000 compounds went through this panel and 15% of them were active in at least one assay; those are over-represented in the sample as a whole. Cut-off read from the data, not from the text of the source: active = growth inhibition above about 70%; inactive = the rest.
Columns and labels:
[1] = NCI Yeast Anticancer Drug Screen. Data for the rad50 strain (AID 155);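 note: 0% = growth of vehicle-only cultures of the same strain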; conditions: S. cerevisiae rad50 strain growth inhibition; at 50.0 µM; hits give high values
Summary of the method: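 Inhibition values express reduced yeast growth in compound-treated cultures relative to vehicle-treated controls.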

[2] = NCI Yeast Anticancer Drug Screen. Data for the mec2-1 strain (AID 157); conditions: S. cerevisiae mec2-1 strain, at 50.0 µM, hits give high values
Summary of the method: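 Each compound was tested on mec2-1 yeast, a strain altered in DNA damage repair or cell cycle control. Growth inhibition is reported relative to vehicle.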

[3] = NCI Yeast Anticancer Drug Screen. Data for the sgs1 mgt1 strain (AID 161);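 note: 0% = growth of cultures given vehicle only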; conditions: S. cerevisiae sgs1 mgt1 strain, at 50.0 µM, hits give high values
Summary of the method: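 Test agents were incubated with a DNA-repair-mutant yeast strain. Growth was then read and compared against vehicle-treated controls.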

[4] = NCI Yeast Anticancer Drug Screen. Data for the cln2 rad14 strain (AID 165);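 note: 0% = growth equal to vehicle treated cultures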; conditions: S. cerevisiae cln2 rad14 strain, at 50.0 µM, hits give high values
Summary of the method: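 Test compounds were added to cln2 rad14 yeast cultures; inhibition of growth was then determined by comparison with vehicle treatment.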

[5] = NCI Yeast Anticancer Drug Screen. Data for the bub3 strain (AID 167); conditions: S. cerevisiae bub3 mutant strain, at 50.0 µM, hits give high values
Summary of the method: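 Steps: expose the mutant yeast strain to compound; grow alongside vehicle-treated cultures; measure growth; express inhibition against the vehicle cultures.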

[6] = NCI Yeast Anticancer Drug Screen. Data for the mlh1 rad18 strain (AID 175); conditions: S. cerevisiae mlh1 rad18 strain growth inhibition; at 50.0 µM; hits give high values
Summary of the method: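 Inhibition values reflect reduced growth of mutant yeast versus vehicle-treated controls following compound exposure; the mutations affect DNA damage repair.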

Measured: growth inhibition

O=Cc1c(O)ccc2ccc3ccccc3c12
inactive: [1] 16.1% | [2] 7.25% | [3] 10.1% | [4] -32.7% | [5] -7.7% | [6] 16.4%

Clc1ccc(CSc2cnnc(SCc3ccc(Cl)cc3Cl)c2SCc2ccc(Cl)cc2Cl)c(Cl)c1
inactive: [1] 5.9% | [2] 5.9% | [3] 8.05% | [4] 2.25% | [5] -5.15% | [6] -6.6%

Cc1c(I)sc(I)c1I
inactive: [1] 39.6% | [2] 1.75% | [3] 30.9% | [4] 12.9% | [5] 4.1% | [6] 12.6%

CC(=O)Nc1ccc(C(=O)NN2C(=O)C(Cl)C2c2ccc(Cl)cc2)cc1 (stereo unspecified)
inactive: [1] -50.3% | [2] -32.3% | [3] -42.8% | [4] -27.3% | [5] -28.9% | [6] -43.5%

C/C(=C/CNc1ncnc2c1ncn2CCC(=O)O)CO
inactive: [1] -22.4% | [2] 12.5% | [3] -31.7% | [4] 1.65% | [5] 1.7% | [6] -0.5%

O=C(NCCCN1CC2CCCC2C1)C(c1ccccc1)c1ccccc1 (stereo unspecified)
inactive: [1] -22.9% | [2] -2.55% | [3] -41.8% | [4] -5.3% | [5] -10.7% | [6] -24.3%

Nc1ccc(C(=O)O)cc1Cl
inactive: [1] 0.85% | [2] 0.75% | [3] 2.9% | [4] -35.5% | [5] -6.3% | [6] -22.2%

Cc1onc(-c2ccccc2Cl)c1C(=O)NCC(=O)O
inactive: [1] -5.55% | [2] 2.6% | [3] -3.5% | [4] 3.5% | [5] 12.7% | [6] -0.15%

CN=NNc1ccc(C(=O)NC(C)C)cc1
inactive: [1] -3.65% | [2] -2% | [3] -8.2% | [4] -1.15% | [5] -13.7% | [6] -14.7%

O=C(CCBr)OCc1ccccc1
inactive: [1] -12.5% | [2] -7.45% | [3] 1.1% | [4] -20.8% | [5] -26.2% | [6] 25%

CCc1ccccc1NC(=O)/C=N/O
inactive: [1] -27.9% | [2] -24.1% | [3] -17.6% | [4] -7.3% | [5] -22.6% | [6] -11.2%

C=C1C(=O)OC2/C=C(\C)C(OC(C)=O)C3OC3C(C)(O)CC(OC(=O)/C(C)=C/C)C12 (stereo unspecified)
inactive: [1] 3.35% | [2] 2.2% | [3] -15.4% | [4] -5.2% | [5] -29.7% | [6] -13.1%

CC(=Nc1ccc(Cl)c(Cl)c1)c1ccncc1
inactive: [1] -31.9% | [2] -10.1% | [3] -58% | [4] -31.6% | [5] 2.1% | [6] -35.1%

CC(C)N(C(=O)C12C3C4C1(I)C1C2C3(I)C41C(=O)N(C(C)C)C(C)C)C(C)C (stereo unspecified)
inactive: [1] -9.55% | [2] 23.1% | [3] 25.9% | [4] 18.6% | [5] -0.25% | [6] -12.2%

CC(C)CNC(=O)O
inactive: [1] 5.15% | [2] -7.1% | [3] -7.5% | [4] -6.15% | [5] -10.8% | [6] -4.75%

Cc1ccc(S(=O)(=O)N/N=C/C(C)C)cc1
inactive: [1] 14.2% | [2] -15.6% | [3] 4.75% | [4] 17.8% | [5] -14.8% | [6] 24.2%

C[S+]1C=C(c2ccccc2)SC=C1c1ccccc1 (stereo unspecified)
inactive: [1] 35.2% | [2] 32.9% | [3] 59.6% | [4] 8.3% | [5] 47% | [6] 55%

CCNC(=S)OC1CCC2(C)C(=CCC3C2CCC2(C)C(C(C)CCC(CC)C(C)C)CCC32)C1 (stereo unspecified)
inactive: [1] -1.7% | [2] 6.6% | [3] -11.6% | [4] -24.4% | [5] -1.55% | [6] -23.8%

CCC(=O)NCC(=O)O
inactive: [1] -4.15% | [2] -10.6% | [3] -16.1% | [4] 0.3% | [5] 8.15% | [6] -6.15%

COc1ccc2c(C)[n+]3ccc4cc(OC)c(OC)cc4c3cc2c1 (tested in a mixture with another compound)
inactive: [1] 21.5% | [2] 12.4% | [3] 22.9% | [4] -6.7% | [5] 22.5% | [6] 32.8%

CC1(C)S[C@@H]2[C@H](NC(=O)C3(N)CCCCC3)C(=O)N2[C@H]1C(=O)O
inactive: [1] -11.8% | [2] -29.1% | [3] 7.85% | [4] -5.65% | [5] -59.6% | [6] -11.8%

Cc1[nH]c2ccccc2c1C1=CC(=O)N(c2ccccc2)C1=O
inactive: [1] -24.1% | [2] -23.6% | [3] 9.3% | [4] 21.4% | [5] -4.7% | [6] -7.9%

CC(=O)Nc1ccc(SC#N)c2c(NC(C)=O)cccc12
inactive: [1] 44.6% | [2] 27.5% | [3] 56.5% | [4] 27.6% | [5] 30.4% | [6] 47.7%

CC(=O)Nc1cc(C)c(C(=O)O)c(C)c1
inactive: [1] -26.5% | [2] -19.4% | [3] -9.35% | [4] -18.1% | [5] -24.9% | [6] -21.4%

COc1ccc2c(c1)C1(C)CCCC(C)(CN=C=O)C1CC2 (stereo unspecified)
inactive: [1] 3.55% | [2] 14.4% | [3] -4.75% | [4] 4.8% | [5] -11.9% | [6] -1.95%

CCC(C)(C#N)OC(C)=O (stereo unspecified)
inactive: [1] -3.75% | [2] -26.6% | [3] -8.4% | [4] -6.85% | [5] 4.6% | [6] 8.45%

COc1cc(/C=C/c2cc(/C=C/c3ccc(O)c(OC)c3)c([N+](=O)[O-])cc2[N+](=O)[O-])ccc1O
inactive: [1] 66.3% | [2] 23.8% | [3] 42.4% | [4] -4.45% | [5] 7.15% | [6] 47.7%

OCC1COC(c2ccc(Cl)cc2)O1 (stereo unspecified)
inactive: [1] -10.1% | [2] -10.4% | [3] -19.8% | [4] -17.9% | [5] -16.4% | [6] -7.75%

CNC(=O)OCc1c(COC(=O)NC)c(C)n(-c2ccc3c(c2)OCO3)c1C
inactive: [1] -3.2% | [2] -6.95% | [3] 19.2% | [4] -0.45% | [5] 1.35% | [6] -40.3%

COc1cc(OC)c(OC(=O)CCl)c(OC)c1
inactive: [1] -3.85% | [2] 1.3% | [3] 3.2% | [4] 1.7% | [5] 11.2% | [6] 17.4%

CCc1ccc(O)c(CN2CCN(Cc3cc(CC)ccc3O)CC2)c1
inactive: [1] -2.85% | [2] -15.7% | [3] 20.5% | [4] -18.4% | [5] -4.8% | [6] 17.1%

CCCCCCCCCCCCCCCCS(=O)(=O)c1ccc(S(=O)(=O)CS(C)(=O)=O)cc1[N+](=O)[O-]
inactive: [1] -5.55% | [2] -16.2% | [3] 9.85% | [4] 0.85% | [5] 21.1% | [6] 15.3%

CC1CCCC2(C1)OCC(O)CO2 (stereo unspecified)
inactive: [1] 23.2% | [2] -2.2% | [3] 8.8% | [4] 12.8% | [5] 7.65% | [6] 10.2%

CCOC(=O)C1=C(Nc2ccc(Cl)c(Cl)c2)OC/C1=N\NC(=O)Cc1ccccc1
inactive: [1] -49.8% | [2] -22% | [3] -4.05% | [4] -12% | [5] -11.7% | [6] -35.4%

CN1CCOC(=O)C(C#N)=C1c1ccccc1
inactive: [1] -26.5% | [2] 6.95% | [3] -9.15% | [4] -17% | [5] -7.25% | [6] -3.15%

CCCCCCCC/C=C\CCCCCCCC(=O)OCCN(CCOC(=O)CCCCCCC/C=C\CCCCCCCC)C(=O)c1ccccc1
inactive: [1] -12.9% | [2] -1.2% | [3] -17.9% | [4] -20.2% | [5] -9.9% | [6] -2.65%

O=C(Nc1ccccc1CC(O)c1ccc2c(c1)OCO2)c1ccccc1 (stereo unspecified)
inactive: [1] 19.1% | [2] -8.1% | [3] 3.65% | [4] -22.8% | [5] 11.6% | [6] 13.8%

Cc1cc(C)c2c(=O)cc(-c3cccc(Cl)c3)[nH]c2n1
inactive: [1] 15.6% | [2] -12.4% | [3] -25% | [4] -23.8% | [5] -50.7% | [6] -65.7%

COc1ccc(C#CC(O)C(F)(F)F)cc1 (stereo unspecified)
inactive: [1] -7.9% | [2] -20.4% | [3] -8.35% | [4] -18.4% | [5] -46% | [6] -11.5%

C=CC1C(OC2OC(CO)C(O)C(O)C2O)OC=C(C(=O)OC)C1CC=O (stereo unspecified)
inactive: [1] 32.9% | [2] 11.9% | [3] 4.15% | [4] 13.4% | [5] 18.3% | [6] 32.7%

CC1CCC2C(C(=O)O[C@H]3C4C=CO[C@@H](OC5OC(CO)C(O)C(O)C5O)C4[C@@]4(CO)O[C@@H]34)=CO[C@@H](OC3OC(CO)C(O)C(O)C3O)C12 (stereo partly specified)
inactive: [1] -12.3% | [2] -32.5% | [3] -18.6% | [4] 4.2% | [5] -12.8% | [6] -11.4%

— PubChem BioAssay (NCI)
